Assay outcomes: PubChem BioAssay, National Center for Advancing Translational Sciences (NCATS)
Cruzain noTriton = inhibitors of Trypanosoma cruzi cruzain without detergent; purified cruzain, Z-FR-AMC fluorescence, no detergent; Potency, µM, hits mostly inhibitors; actives 2.3% (n = 200,000); note: nearly all actives have a fitted effect of over 40% in size
Target sequence (P25779 123-467 limits assumed): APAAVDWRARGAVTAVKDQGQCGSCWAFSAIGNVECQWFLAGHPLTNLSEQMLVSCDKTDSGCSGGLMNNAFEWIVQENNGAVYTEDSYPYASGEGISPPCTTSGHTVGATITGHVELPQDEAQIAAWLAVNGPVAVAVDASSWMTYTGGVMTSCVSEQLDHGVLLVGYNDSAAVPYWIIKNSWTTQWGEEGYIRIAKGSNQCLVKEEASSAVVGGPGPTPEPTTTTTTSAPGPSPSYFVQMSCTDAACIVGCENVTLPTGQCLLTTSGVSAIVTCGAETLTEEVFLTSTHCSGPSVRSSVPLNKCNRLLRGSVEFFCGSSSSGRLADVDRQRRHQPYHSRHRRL
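Purified cruzain at 1.5 nM, pre-incubated 15 min with compound at room temperature in 100 mM sodium acetate pH 5.5, 5 mM DTT, 0.00005% Triton X-100. Reaction started with 2 uM Z-FR-AMC; AMC fluorescence increase over 60 s gives rate.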
Cruzain Triton = blocks cruzain activity in presence of Triton detergent | purified cruzain, Z-FR-AMC fluorescence, 0.01% Triton | actives 0.43% (n = 200,000) | Potency, µM, hits mostly inhibitors; note: nearly all actives have a fitted effect of over 40% in size
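Cysteine protease activity tested under reducing, mildly acidic conditions (100 mM sodium acetate pH 5.5, 5 mM DTT) plus 0.01% Triton X-100. Cruzain 1.5 nM; substrate Z-FR-AMC 2 uM; 15 min compound preincubation at room temperature.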
Of the large screens only hits and unclear results are named; the others gave an inactive call. Shown are actives, neighbours in structure and some others; about 2.6% of the full set was active somewhere. Calls come from the whole dose curve; as a rule, active = well fitted curve in the direction sought with a large enough effect; inconclusive = small, poorly fitted or top-dose-only effect, or another doubt; inactive = no such curve, though single readings can be large; an effect the other way counts as inactive or inconclusive.

COc1ccccc1-c1cc(NC(=O)COc2ccc(C)c(C)c2)n(-c2ccccc2)n1	Cruzain noTriton inconclusive
CCCCc1ccc(NC(=O)CSc2nc(=O)[nH]c3c2CCCC3)cc1	none
CCCCNC(=O)NS(=O)(=O)c1ccc(C)cc1	none
COC(=O)c1c(-n2c(C)cc(C=O)c2C)sc2c1CCCC2	Cruzain noTriton 7.9µM
CCc1cc2c(=O)c(-c3cnn(-c4ccccc4)c3)c(C)oc2cc1OCC(=O)Nc1cccc(C)c1	Cruzain noTriton inconclusive
CCC(=O)N1CCc2cc(CNS(=O)(=O)c3c(C)cc(C)cc3C)ccc21	none
COc1cccc(NC(=O)Cn2c(=O)n(Cc3ccc(C(=O)NCc4ccc(C)cc4)cc3)c(=O)c3ccccc32)c1	Cruzain noTriton 12.6µM
COc1cccc2oc(SC)cc(=O)c12	none
CN1C(=O)C2(c3ccccc31)N(c1cccc(C(F)(F)F)c1)C(=O)CS2(=O)=O (configuration not stated)	Cruzain noTriton 5µM
C/C(=N/NC(=O)CSCc1ccc(Cl)cc1)c1cccc(NC(=O)c2ccccc2)c1	Cruzain noTriton inconclusive
Cc1ccccc1-n1c(C)cc(/C=C2/C(=O)NC(=O)N(Cc3ccco3)C2=O)c1C	none
CCS(=O)(=O)c1nc(S(=O)(=O)c2ccc(Cl)cc2)c(NCc2ccccc2Cl)s1	none
Cc1ccc(NC(=O)c2c(C)oc3ncnc(N4CCCCC4)c23)c(C)c1	none
C=C[C@@H](C1=CC(=O)C(OC)=C(OC)C1=O)c1ccccc1	none
c1ccc(-n2nnnc2-n2cnc3ccccc32)cc1	none
O=C(COC(=O)CSc1cccc2cccc(Cl)c12)Nc1ncc(C(F)(F)F)cc1Cl	Cruzain noTriton 25.1µM, Cruzain Triton inconclusive
CCOc1cc2[nH]c(=O)n(CCCCC(=O)N3CCN(c4ccccc4)CC3)c(=O)c2cc1OCC	none
Cc1ccccc1OCC(=O)N/N=C/c1cccc(Oc2ccc([N+](=O)[O-])cc2[N+](=O)[O-])c1	Cruzain noTriton inconclusive
CC(C)c1ccc(NC(=O)c2cc3c(s2)-c2ccccc2SC3)cc1	Cruzain noTriton 10µM
O=C(CN1C(=O)/C(=C\c2ccc(F)cc2)Oc2ccccc21)NCc1ccco1	Cruzain noTriton 25µM, Cruzain Triton 25µM
COc1ccc(C2=C(C)C(=O)N(Cc3ccc(C(=O)Nc4cccc(F)c4)cc3)S2(=O)=O)cc1	Cruzain noTriton inconclusive
CN1CCN(C2=C(Cl)C(=O)N(c3ccc(Cl)cc3)C2=O)CC1	Cruzain noTriton 25.1µM, Cruzain Triton inconclusive
Cc1ccc(-n2c(C)cc(/C=C3/C(=O)NC(=O)N(Cc4ccco4)C3=O)c2C)cc1	none
CCCNC(=O)c1cc(-c2ccco2)on1	none
Cc1cc(C)c2c(-c3ccc(-c4ccc(C(F)(F)F)cc4)cc3)cc(=O)oc2c1	Cruzain noTriton 25.1µM
Cc1ccc2oc(-c3ccc(C)c(NC(=O)C(C)(C)Oc4ccc(Cl)cc4)c3)nc2c1	none
Cc1ccccc1Oc1nc2c(c(=O)n(C)c(=O)n2C)n1Cc1ccc(Br)cc1	Cruzain Triton inconclusive
ClC1=C(Cl)C2(Cl)C3C4CC(C5OC45)C3C1(Cl)C2(Cl)Cl (configuration not stated)	Cruzain noTriton 1.58µM
Cc1ccc(NC(=O)Nc2nc(-c3ccc(C)s3)cs2)cc1	Cruzain noTriton 25.1µM
CN(C)CCNC(=O)CN1N=C(c2ccccc2)CCC1=O	none
CCN(Cc1ccccc1)c1ccc(/C=N/NS(=O)(=O)c2cccc([N+](=O)[O-])c2)cc1	Cruzain noTriton 25µM
CC(C)Cc1ccc(S(=O)(=O)N2CCC(c3ccncc3)CC2)cc1	Cruzain noTriton inconclusive
CC(C)c1ccc(CN(Cc2ccco2)c2cnc(S(C)(=O)=O)nc2C(=O)Nc2ccccc2)cc1	Cruzain noTriton inconclusive
COc1ccc(C2=NN(c3nc(-c4ccccc4)c(CC(=O)O)s3)C(c3ccco3)C2)cc1 (configuration not stated)	Cruzain noTriton 13µM, Cruzain Triton 16µM
COC(=O)C1(C(=O)OC)C/C=C\C/C=C\c2ccccc2C1C[N+](=O)[O-] (configuration not stated)	none
Cc1ccc(N2C(=O)C(Cl)=C(N3CCN(C)CC3)C2=O)c(C)c1	Cruzain noTriton inconclusive
Clc1ccccc1-c1nccc(NCc2ccccc2)n1	none
COc1ccccc1NS(=O)(=O)c1cc(NC(=O)/C=C/c2cccs2)ccc1N1CCOCC1	Cruzain noTriton 25.1µM
CCOc1ccc(-c2nn(CC(=O)NC3CCCCC3)c3c2cnc2ccc(C)cc23)cc1	none
O=C(NC(=S)Nc1nc2ccccc2s1)c1cccs1	none
CC(=O)N1c2c(cc(Br)cc2S(=O)(=O)N2CCN(c3cccc(Cl)c3)CC2)CC1C (configuration not stated)	none
O=C(Nc1ccc(-c2cn3ccccc3n2)cc1)c1ccco1	none
COc1ccc(C(=O)Nc2ccccc2)cc1[N+](=O)[O-]	none
CCOC(=O)c1ccc(N2C(=O)c3[nH]nc(-c4ccccc4)c3C2c2cccs2)cc1 (configuration not stated)	none
CCCOc1ccccc1N/C(=N/c1nc(C)cc(C)n1)NC(=O)Nc1ccc(Cl)cc1	Cruzain noTriton 7.94µM
COc1cccc(OCc2nc3c4cnn(-c5ccccc5)c4ncn3n2)c1	Cruzain noTriton 25.1µM
CC(=O)Nc1nc(-c2ccc(Br)s2)cs1	Cruzain noTriton 12.6µM
CC(NC(=O)Cn1c(=O)oc2cc(S(=O)(=O)N3CCCCCC3)ccc21)c1ccccc1 (configuration not stated)	none
O=C(NC1CCCC1)c1ccc(CSc2nc3ccncc3n2Cc2ccccc2F)cc1	none
CCOC(=O)c1c(C)[nH]c(C(=O)COC(=O)CCSc2ccccc2)c1C	Cruzain Triton 25µM
COC(=O)c1c(C)oc2ccc(N(C(=O)Oc3ccccc3)S(=O)(=O)c3ccc(Cl)c([N+](=O)[O-])c3)cc12	Cruzain noTriton 7.9µM
COc1ccc(Nc2nc3ccccc3nc2NS(=O)(=O)c2ccc(Cl)cc2)cc1OC	Cruzain noTriton inconclusive
O=C(CCS(=O)(=O)c1nc(-c2cccs2)cc(C(F)(F)F)n1)Nc1cc(Br)ccc1O	none
O=C(Oc1ccc(N(Cc2cccs2)C2=NS(=O)(=O)c3ccccc32)cc1)c1ccccc1Cl	Cruzain noTriton 10µM
COc1ccc(-n2c(C)cc(/C=C3\SC(=S)N(Cc4ccco4)C3=O)c2C)cc1	Cruzain noTriton 7.9µM
Cc1ccc(CC(=O)Nc2nc3ccccc3s2)cc1	none
Cc1ccc(S(=O)(=O)O[C@H]2CC(C(C)(C)C)CC[C@@H]2c2ccccc2)cc1 (some centres not stated)	none
COc1ccc(-c2nc3cnc(N(C)C)nc3n(C3CC3)c2=O)cc1	none
O=C(OCc1cc(=O)n2nc(-c3cccs3)sc2n1)c1ccc(Cl)cc1	none
Cc1ccc(CN2CCSc3ccc(C(=O)N4CCN(c5cc(C)ccc5C)CC4)cc32)cc1	none
O=C(Nc1ccc(N2CCN(C(=O)c3ccccc3)CC2)cc1)c1ccc(Br)o1	Cruzain noTriton inconclusive
O=C(c1cc2ccccc2oc1=O)N1CCN(c2ccc(Cl)cc2)CC1	none
COC(=O)c1ccc(CSc2nc3c([nH]c4ccccc43)c(=O)n2-c2cccc(OC)c2)o1	Cruzain noTriton 25.1µM
Cc1cnc(NC(=O)CSc2nc3ccccc3s2)s1	none
COc1cc2c(cc1OC)n(Cc1ccc([N+](=O)[O-])cc1)c(=O)n1nc(-c3ccccc3)nc21	none
O=C(CCN1CCc2ccccc2CC1)c1ccc2c(c1)OCCO2	Cruzain noTriton 15.8µM, Cruzain Triton inconclusive
COc1ccc(S(=O)(=O)c2c(Nc3ccc(C)cc3)sc(C(=O)c3ccc4c(c3)OCO4)c2N)cc1	Cruzain noTriton 3.2µM
S=C(Nc1ccc(OCc2ccccc2)cc1)Nc1cccc(Cl)c1Cl	Cruzain noTriton inconclusive
Cc1cc(NC(=O)c2cc(Cl)ccc2Cl)ccc1-c1cc2ccccc2oc1=O	none
